From PubChem BioAssay
This is a sample that favours compounds with a hit; in the whole collection about 3.4% have one here.
hcDAF12 agonist = activators of H. contortus DAF-12 nuclear receptor. HEK293 hcDAF-12 lit1-tk-luc reporter, luminescence; 0% DMSO, 100% Δ7-dafachronic acid. activation, % at 6.8 µM. 370,000 compounds, 1.4% hits;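 active = activation above the mean of all tested compounds plus 3 SD, cut at about 5.5% in these data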;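 note: 100% = response to 3 µM Δ7-dafachronic acid high control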
hgDAF12 agonist = activates the H. glycines DAF-12 receptor ligand-binding domain | HEK293 GAL4-hgDAF12 UAS-luciferase reporter, agonist luminescence; normalized to butyrate control | activation, % at 6.8 µM | 370,000 compounds, 1.8% hits;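 active = activation above a cutoff set at the mean of all screened compounds plus 3 SD, cut at about 10% in these data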;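 note: 0% = DMSO wells and 100% = sodium butyrate wells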
APP 5'UTR act = activates APP 5'UTR luciferase reporter | SH-SY5Y APP 5'UTR luciferase reporter, luminescence; zero percent = DMSO vehicle wells | activation, % at 2 µM | 190,000 compounds, 1% hits;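 active = activation above a set limit, based on mean plus 3 SD of controls, cut at about 140% in these data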
ssDAF12 agonist = activates DAF-12 receptor from parasite S. stercoralis; AID 652126; 370,000 compounds, 1% hits; HEK293 ssDAF-12/GRIP1 lit1-tk-luc reporter, luminescence; % of 3 µM dafachronic acid response; activation, % at 6.8 µM;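 active = activation above the mean over all tested compounds plus 3 SD, cut at about 0.9% in these data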;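 note: 0% = DMSO-only wells and 100% = 3 µM delta7-dafachronic acid wells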
NF-kB expr up = compounds increasing NF-kB expression in human neuronal cells; NF-kB reporter expression; hits give high values; fold change at 12.5 µM; 190,000 compounds, 1.6% hits; AID 1239; in the data active = fold change above about 3.3
* hit, by the source's call; x = not tested or not shown.

SMILES	hcDAF12 agonist	hgDAF12 agonist	APP 5'UTR act	ssDAF12 agonist	NF-kB expr up
Fc1ccc(N2C(=S)SC(=Nc3ccccc3)C2=Nc2ccccc2)cc1	4	7	x	-1	x
COc1ccc(S[C@]2(C(=O)N3CCCC3)CC(=O)N(C(=O)C3CC3)[C@@H]2c2ccc(OC)cc2)cc1	-1	1	x	-1	x
O=C(Cc1cn2ccsc2n1)OCc1ccccc1	0	-2	6	-1	5.3*
O=C(Nc1cccc(Cl)c1)Nc1ccc2c(c1)OCO2	2	8	93	-1	2.2
CCOC(=O)Cc1nc2ccccc2[nH]1	0	-3	6	-1	1.1
c1ccc(-c2noc(C34CC5CC(CC(C5)C3)C4)n2)nc1	6.3*	7	62	0.9*	2.3
CCOC(=O)C1(C)CCCN1C(=O)c1c(F)cccc1F (stereo not drawn)	2	6	x	-2	x
COc1ccc(N2C(=O)[C@@H]3[C@H](C2=O)[C@H]2c4ccccc4C=CN2[C@@H]3C(=O)Nc2ccccc2)cc1	6.1*	2	3	1	1.2
Cc1ccsc1C1Nc2ccccc2-c2nc3ccccc3n21 (stereo not drawn)	2	11*	34	0	1.2
Cc1ccc(-n2c(SCC(=O)Nc3ccc4cn[nH]c4c3)nnc2-c2ccccc2)cc1	0	-2	x	-2	x
Cc1cc(C)cc(NC(=O)N2CCCN(c3c(Cl)cncc3Cl)CC2)c1	5	2	x	1.8*	x
C=C(C)[C@@H]1CC2=C(OC)C(CC=C(C)C)(CC=C(C)C)C(=O)C(C(=O)c3ccccc3)=C2O1	-2	-1	x	-2	x
Cc1cccc(NC(=O)NCCCN2CCN(c3ccc(F)cc3)CC2)c1	-3	2	x	-1	x
CCN1CCN(c2cc(C)c3cc(NC(=O)c4ccc5c(c4)OCO5)ccc3n2)CC1	-2	5	19	-1	0.8
Cc1ccc(C(c2c(C)nn(-c3ccccc3)c2N)c2c(C)nn(-c3ccccc3)c2N)cc1	0	3	6	-1	0.87
NC(=O)c1c(NC(=O)c2ccccc2)sc2c1CCc1ccccc1-2	4	7	17	0	4.1*
O=C(NC(=O)c1ccccc1)Nc1ccc(Cl)cn1	4	9	x	0	x
CC(=O)n1cc(/C=N/NC(N)=S)c2ccccc21	0	-2	22	-2	1.1
COC(=O)[C@H](C(C)C)N(CCCc1cn(CC2CCCCC2)nn1)S(=O)(=O)c1ccc(F)cc1Br	-4	-1	x	-1	x
O=C(c1cc(COc2ccc(F)cc2F)on1)N1CCSCC1	2	12*	64	-1	2.6
O=C1/C(=C/c2ccncc2)CCc2ccccc21	-1	2	x	-1	x
CC(C)NC(=O)Cn1c(-c2cncs2)nc2ccccc21	-1	0	x	-2	x
COC(=O)[C@]12C=CCN1[C@@H](c1ccc(Cl)cc1)c1c(c3ccccc3n1S(=O)(=O)c1ccc(C)cc1)C2	1	5	x	0	x
O=C(CSc1nc2ccccc2o1)NCc1n[nH]c(=O)c2ccccc12	6.2*	6	8	0	1.1
Oc1ccc(-c2csc(Nc3ccccn3)n2)cc1	5	11*	x	0	x
SMILES	hcDAF12 agonist	hgDAF12 agonist	APP 5'UTR act	ssDAF12 agonist	NF-kB expr up
O=C(O)c1cccc2c1C(=O)c1cc([N+](=O)[O-])cc([N+](=O)[O-])c1-2	0	0	x	0.9*	x
Cc1cccc(C)c1NC(=O)C(C1CC1)n1c(=O)c(-c2ccco2)nc2ccccc21 (stereo not drawn)	0	1	x	0	x
Oc1ccccc1-c1n[nH]c(=S)n1Cc1ccccc1	5	-1	x	1.5*	x
COc1ccc(NC(=S)NC(=O)c2ccc(Br)o2)cc1	1	11*	32	0	2.7
CCCCNC(=O)C[C@H]1C[C@@]2(C(=O)OC)C(=C[C@H](C(C)C)O[C@@H]2C2CC2)N(Cc2ccc3c(c2)OCO3)C1=O	-3	-2	x	-2	x
CC(=O)N1C[C@H]2CON(C)[C@H]2C[C@H]1c1ccccc1Br	-2	-1	x	1.1*	x
CCOc1ccc(NC(=O)c2oc3ccccc3c2NC(=O)CC)cc1	x	x	64	x	5.1*
CCOC(=O)[C@@]12CN(C(=O)OC(C)(C)C)CC=C1N(Cc1ccc(OC)cc1)C(=O)[C@H]2CC(=O)NCc1cccc2ccccc12	-3	-3	x	-1	x
CN(CCO)c1ccc2c(c1)Oc1ccccc1CN(Cc1cn(Cc3ccc(C(F)(F)F)cc3)nn1)S2(=O)=O	-1	4	x	0	x
COC[C@H]1CCCN1c1cccc2c1S(=O)(=O)N1CC[C@H](C1)O2	-1	2	x	0	x
CC(C)(C)Nc1nc(Cl)nc(Nc2ccccc2)n1	4	11*	x	0	x
CCOC(=O)c1cc(NC(=O)Nc2ccccc2Cl)c(C)nc1C	-1	3	3	-1	1.1
COc1ccc(Oc2c(Cl)cnn(C3c4ccccc4-c4ccccc43)c2=O)cc1	-1	-1	x	-1	x
O=C(CSc1ccsc1[N+](=O)[O-])NCc1ccccc1	6.5*	10	15	0.9*	1.9
Cc1ccc(C)c(NC(=O)C2CCCN2S(=O)(=O)c2cccnc2)c1 (stereo not drawn)	-1	0	x	0	x
Cc1cc(C(=O)COC(=O)c2ccc(O)cc2O)c(C)n1C(C)C	4	12*	x	0	x
O=C(NC(=S)Nc1ccc2c(c1)OCCO2)c1ccco1	4	11*	x	0	x
COc1ccc(-c2csc(Nc3ccc(C)cn3)n2)cc1	1	12*	77	-1	x
CCOC(=O)[C@]12CCCCC/C=C\1N(Cc1ccc(OC)cc1)C(=O)[C@H]2CC(=O)N1CCN(C(=O)c2ccco2)CC1	-4	0	x	-1	x
Cc1ccc(NC(=O)c2ccc3[nH]c(=O)c(=O)[nH]c3c2)nc1	4	3	x	0	x
COc1ccc(Cn2cc(CN3[C@@H](C)COc4cc(Br)ccc4S3(=O)=O)nn2)cc1	-1	2	x	-1	x
CC(=O)C1=C(O)C(=O)N(C)C1c1ccccc1[N+](=O)[O-] (stereo not drawn)	5	-2	x	2.0*	x
COc1cccc(CSc2nc3ccccc3[nH]2)c1	1	13*	89	-1	4*
COc1cc(C=O)ccc1OCCCOc1ccccc1[N+](=O)[O-]	1	6	1	1.0*	2
COc1ccc(NC(=O)c2cccc3ccccc23)cc1	1	11*	x	-1	x
SMILES	hcDAF12 agonist	hgDAF12 agonist	APP 5'UTR act	ssDAF12 agonist	NF-kB expr up
CN(C)c1cccc(/C=C2\CC3(OC(=O)c4ccc(F)cc4)CCCN2C3)c1 (stereo not drawn)	-1	0	x	0	x
Cc1ccc(OCc2nc(-c3ccccn3)no2)c(Br)c1	6	2	150*	0	4.4*
Oc1[nH]c2ccccc2c1C=NCC1CCCO1 (stereo not drawn)	6.5*	5	5	-1	1.1
Fc1c(F)c(F)c(CSc2nc3ccccc3[nH]2)c(F)c1F	-2	2	23	-1	1.4
Fc1ccc(N/N=C/c2ccc(N3CCOCC3)cc2)c(F)c1	-1	-4	92	-1	3.6*
CC(C)c1ccc(/C=N/NC(=O)c2c(Cl)cnn2C)cc1	1	13*	117	0	5.2*
O=C(c1cc(-c2ccc(Cl)cc2)nc2ccccc12)N1CCN(c2ncccn2)CC1	2	3	x	0	x
COc1ccc2nc(Nc3ccc4c(c3)OCO4)sc2c1	1	9	75	-1	2
